PNC inhibitor: perinucleolar compartment assembly inhibition; 140,000 tested, 3.1% active; PC3M PTB-GFP, PNC prevalence imaging, 16 h; stronger effect = lower value; AID 2417; activity change (PNC), negative = inhibition, % at 10 µM;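 active means readout at or below -70, meaning at least 70% loss of cells showing the perinucleolar compartment, a nuclear body marking cancer cells; inconclusive means readout between -30 and a set limit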
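Read-out is percentage of cells bearing a perinucleolar compartment, from automated 20x imaging of fixed, Hoechst-stained PC3M PTB-GFP cells. Cells were seeded 4 h, then exposed 16 h to compound (23 nl of library stock) in duplicate plates.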
GLA spleen mod: inhibitors or activators of human alpha-galactosidase in spleen homogenate; human spleen homogenate, 4MU-alpha-Gal fluorescence, 40 min; Potency, µM (titrated, usually from 80 µM), actives largely listed as inhibitors; 240,000 tested, 0.008% active; AID 2107
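Human spleen homogenate (1 ug) was the enzyme source, with 4-methylumbelliferyl-alpha-D-galactopyranoside (1 mM final) in pH 5.0 citrate buffer with 0.01% Tween-20. Compounds were titrated; after 40 min at 37C, NaOH/glycine stop, 4-MU fluorescence read; AC50 from Hill fits.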
ALDH1A1 inh: blocks purified human ALDH1A1 activity; P00352; Purified ALDH1A1, NADH fluorescence, propionaldehyde substrate; Potency, µM (titrated, usually from 75.3 µM), hits mostly inhibitors; 220,000 tested, 7.3% active; AID 1030; active means well fitted inhibition curve with a large enough effect, not every such curve was filed as active; inconclusive means small, poorly fitted or top-dose-only effect, or another doubt; inactive means no such curve, though single readings can be large or run the other way
HPGD inh: blocks human HPGD enzyme activity; AID 894; Potency, µM, hits mostly inhibitors; P15428; purified HPGD, NADH fluorescence kinetic, PGE2 substrate; 150,000 tested, 4.3% active; active means well fitted inhibition curve with a large enough effect, not every such curve was filed as active; inconclusive means small, poorly fitted or top-dose-only effect, or another doubt; inactive means no such curve, though single readings can be large or run the other way
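NADH formation kinetics: reaction with 30 uM PGE2 and 1 mM NAD+ (final), 20 nM enzyme, Tris-HCl pH 8 with Tween 20, after 15 min compound preincubation at room temperature. Fluorescence change, last versus first of five reads.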
ALOX12 inhib: inhibitors of human 12-lipoxygenase (ALOX12); P18054; purified 12-hLO, xylenol orange hydroperoxide absorbance; Potency, µM (top dose mostly 57.1 µM), actives largely listed as inhibitors; 150,000 tested, 0.12% active; further: nearly all actives have a fitted effect of over 55% in size
Target sequence (P18054 whole entry, looked up): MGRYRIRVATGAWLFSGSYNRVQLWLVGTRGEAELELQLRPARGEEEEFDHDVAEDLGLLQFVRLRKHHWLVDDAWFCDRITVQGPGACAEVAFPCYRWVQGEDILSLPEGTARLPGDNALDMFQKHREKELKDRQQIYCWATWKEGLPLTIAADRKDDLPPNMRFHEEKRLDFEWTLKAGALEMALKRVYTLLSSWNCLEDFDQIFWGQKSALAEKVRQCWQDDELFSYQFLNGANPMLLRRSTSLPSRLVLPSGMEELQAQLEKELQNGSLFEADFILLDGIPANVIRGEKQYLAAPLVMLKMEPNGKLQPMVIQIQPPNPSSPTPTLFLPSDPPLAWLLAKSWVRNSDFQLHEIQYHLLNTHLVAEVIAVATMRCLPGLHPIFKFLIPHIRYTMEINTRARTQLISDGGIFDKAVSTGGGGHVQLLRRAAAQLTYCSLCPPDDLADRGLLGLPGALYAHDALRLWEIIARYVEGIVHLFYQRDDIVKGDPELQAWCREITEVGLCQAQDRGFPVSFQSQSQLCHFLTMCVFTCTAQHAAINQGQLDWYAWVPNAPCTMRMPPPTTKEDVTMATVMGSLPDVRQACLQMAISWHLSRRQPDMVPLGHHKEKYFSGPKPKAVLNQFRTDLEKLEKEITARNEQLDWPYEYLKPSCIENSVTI
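Xylenol orange chromogenic assay: hydroperoxide from 12hLO oxidises Fe(II), giving red-shifted Fe(III)-XO absorbance. Conditions: 150 nM enzyme, 40 uM arachidonic acid, 25 mM Hepes pH 7.0, 0.01% Triton X-100, 30 min, room temperature.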
GLA inh pH 4.5: inhibitors of human alpha-galactosidase A at pH 4.5; activity change, negative = inhibition, % at 105 µM; P06280; purified enzyme, 4-MU-alpha-Gal fluorescence, pH 4.5; 230,000 tested, under 10 active
Hits are given with their value; ! = a repeat was not active; [ ] = remark or other dose. Shown are actives, neighbours in structure and some others; about 10% of the full set was active somewhere. Unless noted, the call rests on the fitted dose curve; in most records, active means well fitted curve in the direction sought with a large enough effect; inconclusive means small, poorly fitted or top-dose-only effect, or another doubt; inactive means no such curve, though single readings can be large; an effect the other way counts as inactive or inconclusive.

Results for O=C(CN1CCN(c2ccccn2)CC1)Nc1cccc(C(F)(F)F)c1 ?
PNC inhibitor: inactive; GLA spleen mod: inactive; ALDH1A1 inh: 9.46µM; HPGD inh: inactive; ALOX12 inhib: inactive; GLA inh pH 4.5: inactive

What do the screens show for `NC(=S)N/N=C/c1coc2cc(Br)ccc2c1=O`?
GLA spleen mod: inactive; ALDH1A1 inh: 2µM; GLA inh pH 4.5: inactive

Results for Cc1nnc(NC(=O)CSc2cn(Cc3ccccc3)c3ccccc23)s1 ?
PNC inhibitor: inactive; GLA spleen mod: inactive; ALDH1A1 inh: inconclusive; HPGD inh: inactive; ALOX12 inhib: inactive; GLA inh pH 4.5: inactive

Results for COc1ccc2nc(SCC(=O)Nc3ccccc3C)[nH]c2c1 ?
PNC inhibitor: inactive; GLA spleen mod: inactive; ALDH1A1 inh: inconclusive; HPGD inh: inactive; ALOX12 inhib: inactive; GLA inh pH 4.5: inactive

How did Cc1ccc(NC2=C(N3CCCCC3)C(=O)c3ccccc3C2=O)cc1 do in these assays?
PNC inhibitor: inactive; GLA spleen mod: inactive; ALDH1A1 inh: inactive; ALOX12 inhib: inactive; GLA inh pH 4.5: inactive

Results for N#C/C(=C\c1c(N2CCOCC2)nc2ccccn2c1=O)S(=O)(=O)c1ccccc1 ?
PNC inhibitor: inactive; GLA spleen mod: inactive; ALDH1A1 inh: 13µM; HPGD inh: 2µM; ALOX12 inhib: inconclusive; GLA inh pH 4.5: inactive

How did Cc1cc(C)c2[nH]c(O)c(N=NC(=S)NCC3CCCO3)c2c1 (stereo not drawn) do in these assays?
PNC inhibitor: inactive; GLA spleen mod: inactive; ALDH1A1 inh: 0.079µM; HPGD inh: inactive; ALOX12 inhib: inactive; GLA inh pH 4.5: inactive

Results for Cc1[nH]n(C(N)=S)c(=O)c1N=Nc1ccc(S(=O)(=O)N2CCCC2)cc1 ?
PNC inhibitor: inactive; GLA spleen mod: inactive; ALDH1A1 inh: 31.6µM; HPGD inh: inactive; ALOX12 inhib: inactive; GLA inh pH 4.5: inactive

Results for O=C1CC(c2ccccc2)Oc2ccccc21 (stereo not drawn) ?
GLA spleen mod: inactive; ALDH1A1 inh: inactive; HPGD inh: inactive; ALOX12 inhib: inactive; GLA inh pH 4.5: inactive

How did C=CCNc1ncnc2c1cnn2-c1ccc(C)cc1C do in these assays?
PNC inhibitor: inactive; GLA spleen mod: inactive; ALDH1A1 inh: inactive; HPGD inh: 14µM; ALOX12 inhib: inactive; GLA inh pH 4.5: inactive

Results for O=C(O)/C=C/c1ccc(S(=O)(=O)NCc2cccnc2)cc1 ?
GLA spleen mod: inactive; GLA inh pH 4.5: inactive

How did Clc1c(-c2nnc3n2CCC3)sc2ccccc12 do in these assays?
PNC inhibitor: inactive; GLA spleen mod: inactive; ALDH1A1 inh: inconclusive; HPGD inh: 28µM; ALOX12 inhib: inactive; GLA inh pH 4.5: inactive

Results for CCCCOn1c(C)c(C(C)=O)c2c3no[n+]([O-])c3ccc21 ?
GLA spleen mod: inactive; ALDH1A1 inh: inactive

What do the screens show for `CCOC(=O)Cc1nnc(NC(=O)CSc2nnc3c(n2)[nH]c2ccccc23)s1`?
GLA spleen mod: inactive; ALDH1A1 inh: inactive; GLA inh pH 4.5: inactive

How did FC(F)(F)c1nnc2ccc(NCc3ccccc3)nn12 do in these assays?
GLA spleen mod: inactive; ALDH1A1 inh: inactive; GLA inh pH 4.5: inactive

Results for c1cc(Nc2ncnc3sccc23)cc(-c2nnc3n2CCCCC3)c1 ?
PNC inhibitor: inactive; GLA spleen mod: inactive; ALDH1A1 inh: inactive; HPGD inh: 22.4µM; ALOX12 inhib: inactive; GLA inh pH 4.5: inactive

Screening data (PubChem BioAssay)
